These results are taken from PubChem BioAssay.

Usually inhibition stands for the change of the read-out against control, counted positive when it falls.

The structures appear in SMILES notation. Results filed as inconclusive are left out. Active and inactive are the calls of the source. Unless noted, no rule for the calls is given here.

Assay [1] in a line: rapamycin-like changes in RPL19A-GFP expression – cell-based, S. cerevisiae, multiplex flow cytometry, primary screen (AID 1862; in the data active = percent of DMSO control GFP below about 86%;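 also: lower values mimic rapamycin by blocking the RPL19A rise seen in DMSO cells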). Particulars: S. cerevisiae RPL19A-GFP strain, flow cytometry fluorescence, 3 h; at 10 µM; stronger effect = lower value. For orientation: In flow cytometry, cells or beads pass a laser one at a time.
Assay [2] in a line: TOR pathway GLN3 branch reporter MEP2-GFP changes – S. cerevisiae, multiplex flow cytometry, primary screen (AID 1867;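 active = GFP response, as percent of the DMSO control, above the screen-wide mean plus 3 SD, about 139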;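 also: median GFP channel fluorescence of barcode-gated MEP2-GFP cells measured by flow cytometry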). As to conditions: S. cerevisiae MEP2-GFP strain, 3 h, at 10 µM, stronger effect = higher value.
A short description of assay [3]: TOR pathway RTG branch CIT2 reporter changes – S. cerevisiae, GFP fusion, multiplex flow cytometry, primary screen (AID 1870;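 active = percent response above a set limit, the screen-wide mean plus 3 SD, cut at about 130% in these data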;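 also: barcoded CIT2-GFP strain pooled with four other GFP strains with rapamycin as positive control; median GFP fluorescence per well over plate mean of DMSO wells so 100% = DMSO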). Particulars: S. cerevisiae CIT2-GFP expression, 3 h, at 10 µM, stronger effect = higher value.
Assay [4] is described as follows: TOR pathway LAP4-GFP level changes – S. cerevisiae, multiplex flow cytometry, primary screen (AID 1873;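 active = GFP signal, as percent of the solvent control, above the screen mean plus 3 SD, about 149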). Particulars: S. cerevisiae LAP4-GFP expression, 3 h, at 10 µM, stronger effect = higher value.
Assay [5] is described as follows: yeast AGP1-GFP level changes, GLN3 branch – cell-based, multiplex flow cytometry, S. cerevisiae, primary screen (AID 1887;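 active = GFP signal above the screen-wide mean plus 3 SD, that is over about 124.5% of the solvent control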;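 also: AGP1-GFP fusion strain of S. cerevisiae within a five-strain barcoded multiplex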). As to conditions: 3 h, at 10 µM, stronger effect = higher value.
A short description of assay [6]: reduced mouse 2C T cell binding to pMHC/ICAM-1 vesicles – MLPCN validation set, flow cytometry, LFA-1/ICAM-1 modulator project, pilot screen (AID 2523;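 active = response below a set limit, under 55% cells CD8-positive and vesicle-bound, and CD8 cells' 90th-percentile brightness under 279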;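 as to vesicle binding response: mean PE anti-B7-1 fluorescence of CD8+ cells relative to row control; 100% = QL9-loaded vesicles with DMSO vehicle in the same plate row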). Particulars: 2C mouse CD8+ T cells, at 7 µM, stronger effect = lower value; double positive events: measured here: CD8+/vesicle+ event percentage.
Assay [7] deals with Integrin beta-1 (Homo sapiens) + Integrin alpha-4 (Homo sapiens) (UniProt P13612+P05556). The experiment in a line: alpha4beta1 integrin LIBS antibody binding reduction – U937 cells, HUTS-21 mAb, flow cytometry, validation set, VLA-4 allosteric modulator project, pilot screen (AID 2674;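 active = inhibition above 50%, about 3 SD of the validation set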;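 also: antibody binding induced by the VLA-4 ligand LDV present at three times its Kd; 0% = LDV ligand with antibody and no compound and 100% = antibody without LDV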). Particulars: HUTS-21 LIBS mAb binding, at 6.7 µM, stronger effect = higher value.
Assay [8] addresses Beta-adrenergic receptor kinase 1 (Homo sapiens) (UniProt P25098). The experiment in a line: GRK2 binders displacing RNA aptamer, biochemical, validation, human GRK2, bead flow cytometry (AID 488806;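 active = aptamer binding inhibition above 30%, about 3 SD of noise from non-fluorescent compounds; inactive = inhibition at or below 30%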). Particulars: bead-bound GRK2, FAM-aptamer displacement, at 10 µM, stronger effect = higher value.
Assay [9] deals with Beta-2 adrenergic receptor (Homo sapiens) (UniProt P07550). As to the kind of experiment: agonist-induced loss of surface beta2AR – cell-based, FAP fluorogen, flow cytometry, validation set, pilot screen (AID 504459;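 active = percent response above 42, roughly 3 SD of non-fluorescent test compounds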;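 also: agonist-driven loss of surface beta2AR via internalization measured by FAP dye flow cytometry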). Particulars: Am2.2-beta2AR cells, at 10 µM, stronger effect = higher value.
The target of assay [10] is AP-2 complex subunit beta (Homo sapiens) (UniProt P63010). The experiment in a line: beta-arrestin/AP2 interaction blockers – biochemical, validation set, GST-AP2 beads, flow cytometry, pilot screen (AID 504541;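 active = inhibition above 54%, about 3 SD of non-fluorescent compounds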;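 also: AP2 carries R879A mutation and is captured from E. coli lysate; bead-bound FITC arrestin peptide fluorescence measuring arrestin peptide binding to AP2; 0% = DMSO wells and 100% = excess unlabeled arrestin peptide control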). As to conditions: FITC arrestin peptide, at 10 µM, stronger effect = higher value.
Assay [11] in a line: cytosolic pH regulators acting via V-ATPase – S. cerevisiae, pHLuorin, HTS validation (AID 504600; in the data active = response above about 15%;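 also: plate controls were DMSO for no effect and reference compound for full effect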). Particulars: V-ATPase proton transport, at 10 µM, stronger effect = higher value.
Assay [12] concerns anti-desmoglein-3 scFv antibody binding to human DSG3. The experiment in a line: blockers of pathogenic pemphigus antibody–desmoglein-3 binding – biochemical, validation compound set, bead-based, flow cytometry, pilot screen (AID 588368;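 active = binding below the plate cutoff, the plate median minus 3 SD, with a reading above zero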;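 also: signal is the median channel fluorescence of bead-bound GFP antibody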). Particulars: Protein G beads, DSG3-Fc, scFv-GFP binding, at 10 µM, stronger effect = lower value.
For assay [13], the system named is Botulinum neurotoxin type F light chain protease (Clostridium botulinum). The experiment in a line: Clostridium botulinum type F light chain protease inhibitors, microsphere substrate cleavage, validation (AID 588459). Particulars: multiplex microsphere protease substrate cleavage assay, flow cytometry; at 10 µM; stronger effect = higher value.
Assay [14] has as its target Botulinum neurotoxin type A (Clostridium botulinum) (UniProt P0DPI0). As to the kind of experiment: BoNT/A light chain protease inhibitors, biochemical, multiplex microsphere flow cytometry, validation set (AID 588460). Particulars: at 10 µM, stronger effect = higher value.
Assay [15] addresses Lethal factor (Bacillus anthracis) (UniProt P15917). The experiment in a line: Bacillus anthracis lethal factor inhibition, microsphere flow cytometry protease assay, validation at 10 µM (AID 588461). Particulars: multiplex microsphere protease cleavage assay, stronger effect = higher value.
A short description of assay [16]: Nile Red efflux blockade in pump-expressing yeast – validation compound set, multiplex, phenotypic, pilot screen (AID 588506;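 active = efflux inhibition above 0.42, the validation set average plus 4 SD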;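 also: Nile Red retained in cells so higher fluorescence means more efflux inhibition; 0 = negative control wells and 1 = enniatin B 25 µM full block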). Particulars: S. cerevisiae pump-expressing triplex, Nile Red efflux flow cytometry; at 10 µM; stronger effect = higher value.
For assay [17], the target named is ATP-binding cassette sub-family B member 6 (Homo sapiens) (UniProt Q9NP58). The experiment in a line: blockers of ABCB6-driven porphyrin uptake – K562-ABCB6 cells, flow cytometry, validation set, pilot screen (AID 588550;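 active = inhibition above the screen-wide mean plus 3 SD, about 51%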;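 also: 0% = DMSO wells and 100% = benzethonium chloride 70 µM positive control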). As to conditions: K562-ABCB6 porphyrin accumulation, 1 h, at 10 µM, stronger effect = higher value.
Assay [18] is described as follows: AML differentiation inducers, ER-HoxA9 marrow cells – cell-based, GFP/MAC1 double positive, flow cytometry, validation set, primary screen (AID 588685;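 active = differentiation response of at least 50%, scaled between solvent and reference control, from cells with both markers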;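 also: compound exposure lasts four days before antibody staining and flow analysis; 0% = DMSO wells and 100% = 5 µM fulvestrant positive control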). As to conditions: stronger effect = higher value.
Assay [19] in a line: calorie-restriction mimetic ROS inhibitors, yeast – validation compound set, pilot screen (AID 2706;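 active = superoxide response below 65% of plate, a cut near 3 SD across the whole screen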;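 also: yeast exposed to compound for one week at 30 degrees C before staining; 100% = mean of all compound wells on the same plate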). Particulars: S. cerevisiae aging, superoxide DHE fluorescence; at 10 µM; stronger effect = lower value.

Chain of Lethal factor (Bacillus anthracis) (P15917 whole entry, looked up): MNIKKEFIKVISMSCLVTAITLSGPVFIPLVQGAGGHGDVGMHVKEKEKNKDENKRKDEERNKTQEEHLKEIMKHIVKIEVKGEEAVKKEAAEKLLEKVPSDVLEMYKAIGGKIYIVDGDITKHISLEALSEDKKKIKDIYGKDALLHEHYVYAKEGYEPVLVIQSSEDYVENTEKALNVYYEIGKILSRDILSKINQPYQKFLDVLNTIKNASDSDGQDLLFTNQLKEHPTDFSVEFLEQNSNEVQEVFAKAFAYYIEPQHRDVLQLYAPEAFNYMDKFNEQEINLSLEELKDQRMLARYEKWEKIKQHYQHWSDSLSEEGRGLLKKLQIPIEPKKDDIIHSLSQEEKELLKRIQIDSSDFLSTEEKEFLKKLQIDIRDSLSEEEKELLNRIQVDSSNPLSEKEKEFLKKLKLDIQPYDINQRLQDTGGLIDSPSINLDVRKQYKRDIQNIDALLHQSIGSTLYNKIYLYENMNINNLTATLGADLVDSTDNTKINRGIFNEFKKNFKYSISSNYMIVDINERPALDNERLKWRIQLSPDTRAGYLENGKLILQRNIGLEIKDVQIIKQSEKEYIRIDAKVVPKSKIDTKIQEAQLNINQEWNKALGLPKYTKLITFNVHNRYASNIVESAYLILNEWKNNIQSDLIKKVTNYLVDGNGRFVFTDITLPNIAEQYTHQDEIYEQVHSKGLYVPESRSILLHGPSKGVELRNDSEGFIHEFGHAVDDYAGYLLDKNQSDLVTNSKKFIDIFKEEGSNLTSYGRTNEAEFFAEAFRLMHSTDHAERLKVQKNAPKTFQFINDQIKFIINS
Chain of ATP-binding cassette sub-family B member 6 (Homo sapiens) (Q9NP58 whole entry, looked up): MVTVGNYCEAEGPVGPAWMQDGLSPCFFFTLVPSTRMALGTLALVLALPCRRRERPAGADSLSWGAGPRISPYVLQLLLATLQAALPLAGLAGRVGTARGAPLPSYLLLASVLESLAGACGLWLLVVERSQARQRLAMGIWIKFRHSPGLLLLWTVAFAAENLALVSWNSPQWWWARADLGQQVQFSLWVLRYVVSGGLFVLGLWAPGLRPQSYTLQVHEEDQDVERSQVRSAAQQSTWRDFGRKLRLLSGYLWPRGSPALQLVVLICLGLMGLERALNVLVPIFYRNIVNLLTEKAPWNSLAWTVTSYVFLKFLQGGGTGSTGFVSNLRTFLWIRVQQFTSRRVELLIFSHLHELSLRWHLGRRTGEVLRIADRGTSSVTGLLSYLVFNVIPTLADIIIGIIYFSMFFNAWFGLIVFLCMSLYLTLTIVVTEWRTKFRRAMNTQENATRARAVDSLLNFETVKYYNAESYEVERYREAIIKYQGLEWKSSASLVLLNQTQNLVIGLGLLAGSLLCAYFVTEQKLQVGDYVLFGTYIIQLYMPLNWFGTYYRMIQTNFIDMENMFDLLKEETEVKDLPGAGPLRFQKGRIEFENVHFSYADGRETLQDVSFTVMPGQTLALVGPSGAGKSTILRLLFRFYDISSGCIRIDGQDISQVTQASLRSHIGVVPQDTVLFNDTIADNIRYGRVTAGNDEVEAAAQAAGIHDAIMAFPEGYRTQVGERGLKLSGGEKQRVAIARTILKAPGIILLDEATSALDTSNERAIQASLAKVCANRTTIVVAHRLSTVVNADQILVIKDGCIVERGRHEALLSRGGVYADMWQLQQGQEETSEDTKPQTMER
Chain of Beta-adrenergic receptor kinase 1 (Homo sapiens) (P25098 whole entry, looked up): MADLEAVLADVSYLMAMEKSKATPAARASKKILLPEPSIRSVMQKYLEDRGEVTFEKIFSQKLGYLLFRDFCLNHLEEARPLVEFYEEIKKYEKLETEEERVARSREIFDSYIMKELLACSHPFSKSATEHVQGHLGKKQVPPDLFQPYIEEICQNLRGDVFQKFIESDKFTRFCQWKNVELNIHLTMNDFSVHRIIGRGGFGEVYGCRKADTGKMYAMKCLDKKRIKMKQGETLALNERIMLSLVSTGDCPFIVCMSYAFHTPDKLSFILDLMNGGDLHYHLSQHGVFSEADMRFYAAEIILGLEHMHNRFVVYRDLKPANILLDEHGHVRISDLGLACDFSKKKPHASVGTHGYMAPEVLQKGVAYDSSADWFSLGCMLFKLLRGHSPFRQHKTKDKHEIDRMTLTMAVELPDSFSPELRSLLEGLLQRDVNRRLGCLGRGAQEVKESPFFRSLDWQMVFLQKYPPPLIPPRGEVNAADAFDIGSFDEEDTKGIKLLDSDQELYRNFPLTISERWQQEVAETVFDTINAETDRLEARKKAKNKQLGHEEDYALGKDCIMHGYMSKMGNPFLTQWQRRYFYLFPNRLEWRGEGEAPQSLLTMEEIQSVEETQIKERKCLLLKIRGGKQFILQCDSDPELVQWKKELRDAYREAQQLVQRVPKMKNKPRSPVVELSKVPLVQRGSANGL
Chain of Beta-2 adrenergic receptor (Homo sapiens) (P07550 whole entry, looked up): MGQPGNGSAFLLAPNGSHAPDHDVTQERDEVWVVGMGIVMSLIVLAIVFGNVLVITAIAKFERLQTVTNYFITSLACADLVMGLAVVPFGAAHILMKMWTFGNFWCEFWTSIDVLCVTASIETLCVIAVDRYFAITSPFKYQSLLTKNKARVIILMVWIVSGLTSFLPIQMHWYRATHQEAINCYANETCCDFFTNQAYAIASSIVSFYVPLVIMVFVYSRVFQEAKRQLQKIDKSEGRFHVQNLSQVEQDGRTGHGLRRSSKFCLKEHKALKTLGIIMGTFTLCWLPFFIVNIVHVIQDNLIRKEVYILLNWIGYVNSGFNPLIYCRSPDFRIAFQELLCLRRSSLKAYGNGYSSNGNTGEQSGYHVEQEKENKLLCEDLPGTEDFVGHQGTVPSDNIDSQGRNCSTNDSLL
Chain of AP-2 complex subunit beta (Homo sapiens) (P63010 whole entry, looked up, one chain of several): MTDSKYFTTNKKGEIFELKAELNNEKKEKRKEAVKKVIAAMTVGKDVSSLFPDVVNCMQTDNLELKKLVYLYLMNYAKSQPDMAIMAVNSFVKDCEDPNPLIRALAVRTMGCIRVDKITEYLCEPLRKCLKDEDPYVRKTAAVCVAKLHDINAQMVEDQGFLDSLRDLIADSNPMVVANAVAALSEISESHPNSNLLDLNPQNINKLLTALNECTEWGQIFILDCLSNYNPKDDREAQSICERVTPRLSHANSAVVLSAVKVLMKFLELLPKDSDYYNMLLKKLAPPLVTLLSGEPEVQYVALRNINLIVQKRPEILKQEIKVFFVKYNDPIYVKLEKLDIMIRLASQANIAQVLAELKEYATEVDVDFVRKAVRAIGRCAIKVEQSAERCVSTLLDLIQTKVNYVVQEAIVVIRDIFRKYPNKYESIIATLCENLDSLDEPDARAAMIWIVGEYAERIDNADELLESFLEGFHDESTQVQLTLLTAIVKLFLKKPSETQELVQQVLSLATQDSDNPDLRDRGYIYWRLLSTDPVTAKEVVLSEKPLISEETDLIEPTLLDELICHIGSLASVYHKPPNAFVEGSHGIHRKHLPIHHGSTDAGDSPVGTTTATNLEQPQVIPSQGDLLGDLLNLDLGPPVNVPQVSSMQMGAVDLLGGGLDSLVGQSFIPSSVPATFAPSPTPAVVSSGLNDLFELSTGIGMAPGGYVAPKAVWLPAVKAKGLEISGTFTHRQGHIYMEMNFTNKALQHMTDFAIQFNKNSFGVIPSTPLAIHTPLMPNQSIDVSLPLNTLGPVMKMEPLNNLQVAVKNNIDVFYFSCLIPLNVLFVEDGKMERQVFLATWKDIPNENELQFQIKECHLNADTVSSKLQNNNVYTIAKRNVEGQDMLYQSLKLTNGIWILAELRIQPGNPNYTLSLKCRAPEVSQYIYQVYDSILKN
Chain of Botulinum neurotoxin type A (Clostridium botulinum) (P0DPI0 whole entry, looked up): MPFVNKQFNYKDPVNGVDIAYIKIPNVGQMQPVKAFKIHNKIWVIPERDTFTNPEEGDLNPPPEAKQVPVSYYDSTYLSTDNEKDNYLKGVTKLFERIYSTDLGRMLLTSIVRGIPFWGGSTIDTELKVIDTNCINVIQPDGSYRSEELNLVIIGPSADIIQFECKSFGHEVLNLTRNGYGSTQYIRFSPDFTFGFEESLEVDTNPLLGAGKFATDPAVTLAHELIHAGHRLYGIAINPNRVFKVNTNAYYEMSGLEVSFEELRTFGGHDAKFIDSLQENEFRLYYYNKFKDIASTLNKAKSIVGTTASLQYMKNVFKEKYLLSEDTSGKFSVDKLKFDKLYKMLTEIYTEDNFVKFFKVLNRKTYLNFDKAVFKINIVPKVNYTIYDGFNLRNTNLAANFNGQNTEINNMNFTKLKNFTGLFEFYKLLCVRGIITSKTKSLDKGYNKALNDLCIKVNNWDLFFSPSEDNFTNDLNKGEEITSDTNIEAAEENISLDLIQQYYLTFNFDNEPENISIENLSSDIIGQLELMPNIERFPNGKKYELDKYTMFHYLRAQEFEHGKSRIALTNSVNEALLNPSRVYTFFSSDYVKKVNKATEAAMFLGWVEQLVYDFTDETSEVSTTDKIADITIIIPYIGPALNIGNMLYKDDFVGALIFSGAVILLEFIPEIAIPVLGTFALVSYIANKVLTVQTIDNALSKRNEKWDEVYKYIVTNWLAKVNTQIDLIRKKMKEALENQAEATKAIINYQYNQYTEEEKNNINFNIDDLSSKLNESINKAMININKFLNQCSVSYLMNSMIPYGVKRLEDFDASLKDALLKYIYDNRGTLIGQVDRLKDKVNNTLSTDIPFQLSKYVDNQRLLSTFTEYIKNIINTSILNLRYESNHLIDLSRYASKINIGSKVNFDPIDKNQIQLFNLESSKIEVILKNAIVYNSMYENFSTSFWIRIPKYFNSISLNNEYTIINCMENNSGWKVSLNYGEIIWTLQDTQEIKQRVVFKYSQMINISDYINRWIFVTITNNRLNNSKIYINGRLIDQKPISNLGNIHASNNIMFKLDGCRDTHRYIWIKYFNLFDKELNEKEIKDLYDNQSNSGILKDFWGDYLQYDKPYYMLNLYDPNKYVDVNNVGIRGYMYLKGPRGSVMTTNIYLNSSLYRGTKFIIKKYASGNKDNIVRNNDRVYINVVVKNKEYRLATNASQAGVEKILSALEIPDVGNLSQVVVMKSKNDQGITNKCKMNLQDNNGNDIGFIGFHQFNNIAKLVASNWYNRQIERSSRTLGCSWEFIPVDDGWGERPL

Turning to `C[C@]12CCC(=O)C=C1CC[C@@H]1[C@@H]2CC[C@]2(C)C(=O)CC[C@@H]12`, in assay [1], the percent of DMSO control GFP is 97.6% (inactive). Besides, the figures for the GFP response vs DMSO in assay [2] and in [4] were 95.1% (inactive) and 106% (inactive), respectively. The percent response of DMSO control in assay [3] was 80.3% (inactive). For the same compound, the GFP response, % of DMSO in assay [5] was 84.2% (inactive). In addition, the double positive events in assay [6] was determined as 66.1%. Further, in [6], the vesicle binding response is 210% (inactive). Also, the inhibition in [7] is 1.62% (inactive); in assay [10], -7.92% (inactive); in [13], -2.7% (inactive); in [14], -2.1% (inactive); in assay [15], -3.5% (inactive); in [17] it was 9% (inactive). Besides, the aptamer binding inhibition in assay [8] is 1% (inactive). The response is -0.98% (inactive) in [9] and -1.25% (inactive) in assay [11]. Moreover, in assay [12], the binding (% of control) is 99.8% (inactive). Moreover, the efflux inhibition (fraction of control) in assay [16] is 0.05 (inactive). In addition, the differentiation response in [18] is 11% (inactive).
Consider `C[C@]12CC[C@@H](O)C[C@@H]1CC[C@@H]1[C@@H]2CC[C@]2(C)C(=O)CC[C@@H]12`, for which the percent of DMSO control GFP in assay [1] is 100% (inactive). The GFP response vs DMSO is 99.7% (inactive) in assay [2] and 147% (inactive) in [4]. For the same compound, the percent response of DMSO control in assay [3] is 84.1% (inactive). For the same compound, in assay [5], the GFP response, % of DMSO is 101% (inactive). The double positive events in assay [6] was determined as 62.8%. Also, the vesicle binding response in assay [6] was 118% (inactive). Further, the inhibition is -2.43% (inactive) in assay [7]; -0.33% (inactive) in [10]; 2% (inactive) in [13]; -0.3% (inactive) in assay [14]; -2.4% (inactive) in assay [15]; 0% (inactive) in [17]. In [19], the superoxide response (% of plate) was 75.3% (inactive). For the same compound, in [8], the aptamer binding inhibition is 3% (inactive). In addition, the response in assay [9] was 20.4% (inactive); in [11], -2.85% (inactive). In addition, in [12], the binding (% of control) is 99% (inactive). The efflux inhibition (fraction of control) in [16] was -0.07 (inactive). For the same compound, the differentiation response in assay [18] is -4.57% (inactive).
As for `Nc1ccncc1`, in [1], the percent of DMSO control GFP was 97.9% (inactive). Further, the results for the GFP response vs DMSO in assay [2] and in assay [4] were 119% (inactive) and 77.6% (inactive), respectively. Also, in assay [3], the percent response of DMSO control is 111% (inactive). Also, in assay [5], the GFP response, % of DMSO was 99.6% (inactive). Also, the double positive events in assay [6] was 61%. The vesicle binding response in assay [6] is 218% (inactive). Moreover, the inhibition in assay [7] is -0.33% (inactive); in [10], -14.8% (inactive); in assay [13], 2.4% (inactive); in assay [14], -0.4% (inactive); in assay [15], -3% (inactive); in assay [17], 13% (inactive). Moreover, in assay [19], the superoxide response (% of plate) was 94.5% (inactive). Further, in assay [8], the aptamer binding inhibition is 1% (inactive). In addition, the response was -11.6% (inactive) in assay [9] and -2.33% (inactive) in assay [11]. For the same compound, in assay [12], the binding (% of control) is 108% (inactive). In assay [16], the efflux inhibition (fraction of control) was -0.02 (inactive). The differentiation response in assay [18] was 4.09% (inactive).
For `CCCC[N+]1(C)[C@@H]2CC(OC(=O)[C@H](CO)c3ccccc3)C[C@H]1[C@@H]1O[C@@H]12` (some centres undefined), the percent of DMSO control GFP in assay [1] was 107% (inactive). The values for the GFP response vs DMSO in assay [2] and in assay [4] were 109% (inactive) and 112% (inactive), respectively. Moreover, in assay [3], the percent response of DMSO control is 106% (inactive). In assay [5], the GFP response, % of DMSO is 111% (inactive). The double positive events in assay [6] was 59.9%. Besides, the vesicle binding response in assay [6] is 150% (inactive). Also, the inhibition in assay [7] was -15.8% (inactive); in [10] it was 0.96% (inactive); in assay [13] it was 1.1% (inactive); in assay [14] it was 0.2% (inactive); in [15], -5.3% (inactive); in assay [17] it was 28% (inactive). Also, the superoxide response (% of plate) in assay [19] is 97.4% (inactive). Moreover, the aptamer binding inhibition in [8] is 4% (inactive). Further, the response was -2.08% (inactive) in [9] and -3.56% (inactive) in assay [11]. Moreover, the binding (% of control) in assay [12] is 96.4% (inactive). The efflux inhibition (fraction of control) in assay [16] is 0.3 (inactive). The differentiation response in assay [18] was 13% (inactive).
